In ChEMBL document CHEMBL4513160, “CO-ADD screening of MMV (CH) - Small Polar Library”:
In all, about 18,000 compounds went through this assay and fewer than 10 showed an effect of 50% or more. The list is a sample of the results.

These compounds were tested on Pseudomonas aeruginosa (assay: Antibacterial activity against Pseudomonas aeruginosa PAO397 [PAO1 d(mexAB-oprM) d(mexCD-oprJ) d(mexEF-oprN) d(mexJKL) d(mexXY) d(opmH)] (CO-ADD:GN_211); MIC in CAMBH media using NBS plates, by OD(600)). Settings: Concentration 300 ug.mL-1, ASSAY_TEST Inhibition of Bacterial Growth, detection method Absorption (OD600), MEDIA CAMHB, plate type 384well, CORNING #3640, time 18 hr.
Assay type: functional

SMILES	Inhibition [%]
CO[C@H]1CNCC1NC(=O)Cc1ccc(F)cc1F (some centres not stated)	11.48
COc1ccc(C(=O)NCc2ccccn2)cc1F	-44.49
CC1CCN(C(=O)NCCS(=O)(=O)C(C)(C)C)C1 (configuration not stated)	10.36
CC(O)CN(C)c1ncc(Br)cn1 (configuration not stated)	-40.03
COC(=O)CNC(=O)CSc1nc(C)cc(C)c1C#N	-8.27
CC1CN(c2cc(CN)ccn2)CCO1 (configuration not stated)	10.77
NC(=O)NC(=O)CCNS(=O)(=O)c1ccccc1Cl	13.15
COCCCOc1cnc(C#N)cn1	-8.76
CN(C)C1CCCN(C(=O)c2n[nH]c(N)c2Cl)CC1 (configuration not stated)	-17.73
O=C(NCCCN1CCc2ccccc2C1)C1CC1	-1.62
Cc1c(NC(=O)c2cnccn2)cccc1C(N)=O	2.03
NC1CCN(S(=O)(=O)C2CC2)CC1	17.98
c1ccc(C2=NCCN2)nc1	8.57
CC(C)c1nc(CN(CCO)Cc2nccn2C)co1	-7.36
c1nsnc1-c1nc(C2CCCO2)no1 (configuration not stated)	-21.13
NCCN1C(=O)COc2ccccc21	-12.94
CC1COCCN1Cc1cn2ccccc2n1 (configuration not stated)	15.25
NC1CC(=O)c2ccccc21 (configuration not stated)	4.06
c1ccc2[nH]c(NCC3CCCO3)nc2c1 (configuration not stated)	-27.33

SMILES	Inhibition [%]
Cc1ccccc1CN1CCCN(CCC(N)=O)CC1	-4.93
O=C(Cn1cc(Br)cn1)NC1CCc2nccn2C1 (configuration not stated)	-4.73
CC(C)OCC(O)CN1CCc2ccc(O)cc2C1 (configuration not stated)	-14.27
COc1ccccc1OCC(C)N (configuration not stated)	15.24
Cc1nn(C)c(C)c1CCC(=O)NC1CCCNC1=O (configuration not stated)	6.16
CC1CCCN(Cc2cc(=O)n(C)c(=O)n2C)C1 (configuration not stated)	8.23
Cn1ccnc1SCCNCC1(O)CNCCOC1 (configuration not stated)	1.72
CC(C)(C)SCC(=O)Nc1ccc(CS(N)(=O)=O)cc1	-2.55
O=C(CNC(=O)N1CCC=C(Br)C1)N1CCCCC1	-37.56
Cc1csc(N2CCCN(C(=O)c3cnsn3)CC2)n1	-3.72
NCC1CCN(c2cnn(CC3CCC3)c(=O)c2)CC1	-9.55
CC(Cn1cccn1)NC(=O)CCc1ccc(F)cc1 (configuration not stated)	-50.8
O=C1CC(N2CCN(Cc3ccccc3)CC2)C(=O)N1 (configuration not stated)	-12.59
NC(=O)C1CCN(C(=O)C2CCCO2)CC1 (configuration not stated)	-13.49
CCOc1cc(C(=O)NC2=NCCS2)ccc1OC	13.17
COC(=O)CN1CCCC1=O	5.23
Cc1ccc(CC(=O)N2CCC[C@H]2CO)cc1O	9.81
Cc1sc(S(N)(=O)=O)cc1N	7.68
